Data reported in paper PMC11062922 (Nature Chemical Biology, 2023).

Experiments:
Design in all cases: species or system human, MV4-11 + K-562 + COLO205 + SK-N-BE2 + OVCAR-8
[1] = tested on: ADK; conditions: read-out: apparent Kd; compound concentrations: 100 nM and 1000 nM (sheet 'Samples'), CATDS: 3.8521875066841203E-2; n = 1
[2] = tested on: COX5A; conditions: read-out: apparent Kd; compound concentrations: 100 nM and 1000 nM (sheet 'Samples'), CATDS: 3.6331945852285497E-2; n = 1
[3] = tested on: CSNK1A1; conditions: read-out: apparent Kd; compound concentrations: 100 nM and 1000 nM (sheet 'Samples'), CATDS: 6.6366617124681102E-2; n = 1
[4] = tested on: CSNK1D; conditions: read-out: apparent Kd; compound concentrations: 100 nM and 1000 nM (sheet 'Samples'), CATDS: 0.21669980545697101; n = 1
[5] = tested on: CSNK1E; conditions: read-out: apparent Kd; compound concentrations: 100 nM and 1000 nM (sheet 'Samples'), CATDS: 0.13524385654208201; n = 1
[6] = tested on: CSNK1G1; conditions: read-out: apparent Kd; compound concentrations: 100 nM and 1000 nM (sheet 'Samples'), CATDS: 3.36950722911461E-2; n = 1
[7] = tested on: CSNK1G3; conditions: read-out: apparent Kd; compound concentrations: 100 nM and 1000 nM (sheet 'Samples'), CATDS: 3.7890071369445298E-2; n = 1
[8] = tested on: T1, DJA1; conditions: read-out: apparent Kd; compound concentrations: 100 nM and 1000 nM (sheet 'Samples'), CATDS: 3.3060215115758199E-2; n = 1
T1 construct: gene DNAJA1

[9] = tested on: MAP4K5; conditions: read-out: apparent Kd; compound concentrations: 100 nM and 1000 nM (sheet 'Samples'), CATDS: 3.4056635134305298E-2; n = 1
[10] = tested on: MAPK10; conditions: read-out: apparent Kd; compound concentrations: 100 nM and 1000 nM (sheet 'Samples'), CATDS: 4.2468368704664097E-2; n = 1
[11] = tested on: MAPK11; conditions: read-out: apparent Kd; compound concentrations: 100 nM and 1000 nM (sheet 'Samples'), CATDS: 0.108415283939704; n = 1
[12] = tested on: MAPK14; conditions: read-out: apparent Kd; compound concentrations: 100 nM and 1000 nM (sheet 'Samples'), CATDS: 0.505182268244599; n = 1
[13] = tested on: MAPK9; conditions: read-out: apparent Kd; compound concentrations: 100 nM and 1000 nM (sheet 'Samples'), CATDS: 5.19093996737921E-2; n = 1
[14] = tested on: MAPKAPK2; conditions: read-out: apparent Kd; compound concentrations: 100 nM and 1000 nM (sheet 'Samples'), CATDS: 0.16433458855485; n = 1
[15] = tested on: NLK; conditions: read-out: apparent Kd; compound concentrations: 100 nM and 1000 nM (sheet 'Samples'), CATDS: 5.68204402660955E-2; n = 1
[16] = tested on: PKN3; conditions: read-out: apparent Kd; compound concentrations: 100 nM and 1000 nM (sheet 'Samples'), CATDS: 3.0507466694278802E-2; n = 1
[17] = tested on: PRKCA; conditions: read-out: apparent Kd; compound concentrations: 100 nM and 1000 nM (sheet 'Samples'), CATDS: 4.1145920495800903E-2; n = 1
[18] = tested on: PRKCB; conditions: read-out: apparent Kd; compound concentrations: 100 nM and 1000 nM (sheet 'Samples'), CATDS: 3.4087347473579097E-2; n = 1
[19] = tested on: PRKD2; conditions: read-out: apparent Kd; compound concentrations: 100 nM and 1000 nM (sheet 'Samples'), CATDS: 3.50594175571005E-2; n = 1
[20] = tested on: PRKD3; conditions: read-out: apparent Kd; compound concentrations: 100 nM and 1000 nM (sheet 'Samples'), CATDS: 3.1320583757310602E-2; n = 1
[21] = tested on: RIPK2; conditions: read-out: apparent Kd; compound concentrations: 100 nM and 1000 nM (sheet 'Samples'), CATDS: 4.9528140659543501E-2; n = 1
[22] = tested on: ADRBK1; conditions: read-out: apparent Kd; compound concentrations:100 nM and 1000 nM (sheet 'Samples'); n = 1
[23] = tested on: CDK6; conditions: read-out: apparent Kd; compound concentrations:100 nM and 1000 nM (sheet 'Samples'); n = 1
[24] = tested on: AKT2; conditions: read-out: apparent Kd; compound concentrations:100 nM and 1000 nM (sheet 'Samples'); n = 1
[25] = tested on: AKT3; conditions: read-out: apparent Kd; compound concentrations:100 nM and 1000 nM (sheet 'Samples'); n = 1
[26] = tested on: NQO1; conditions: read-out: apparent Kd; compound concentrations:100 nM and 1000 nM (sheet 'Samples'); n = 1
[27] = tested on: PKN2; conditions: read-out: apparent Kd; compound concentrations:100 nM and 1000 nM (sheet 'Samples'); n = 1
[28] = tested on: PRKCI; conditions: read-out: apparent Kd; compound concentrations:100 nM and 1000 nM (sheet 'Samples'); n = 1
[29] = tested on: PRKG1; conditions: read-out: apparent Kd; compound concentrations:100 nM and 1000 nM (sheet 'Samples'); n = 1
[30] = tested on: ROCK2; conditions: read-out: apparent Kd; compound concentrations:100 nM and 1000 nM (sheet 'Samples'); n = 1
[31] = tested on: RPS6KB1; conditions: read-out: apparent Kd; compound concentrations:100 nM and 1000 nM (sheet 'Samples'); n = 1
[32] = tested on: TTN; conditions: read-out: apparent Kd; compound concentrations:100 nM and 1000 nM (sheet 'Samples'); n = 1
[33] = tested on: ERBB3; conditions: read-out: apparent Kd; compound concentrations:100 nM and 1000 nM (sheet 'Samples'); n = 1
[34] = tested on: RIOK2; conditions: read-out: apparent Kd; compound concentrations:100 nM and 1000 nM (sheet 'Samples'); n = 1
[35] = tested on: ADCK5; conditions: read-out: apparent Kd; compound concentrations:100 nM and 1000 nM (sheet 'Samples'); n = 1
[36] = tested on: CDK4; conditions: read-out: apparent Kd; compound concentrations:100 nM and 1000 nM (sheet 'Samples'); n = 1
[37] = tested on: DDR1; conditions: read-out: apparent Kd; compound concentrations:100 nM and 1000 nM (sheet 'Samples'); n = 1
[38] = tested on: MAP2K2; conditions: read-out: apparent Kd; compound concentrations:100 nM and 1000 nM (sheet 'Samples'); n = 1
[39] = tested on: NNT; conditions: read-out: apparent Kd; compound concentrations:100 nM and 1000 nM (sheet 'Samples'); n = 1
[40] = tested on: STK26; conditions: read-out: apparent Kd; compound concentrations:100 nM and 1000 nM (sheet 'Samples'); n = 1
[41] = tested on: TP53RK; conditions: read-out: apparent Kd; compound concentrations:100 nM and 1000 nM (sheet 'Samples'); n = 1

## Cl.Cl.Cl.Fc1ccc(-c2ncn(C3CCNCC3)c2-c2ccnc(Nc3ccccc3)n2)cc1.Fc1ccc(-c2ncn(C3CCNCC3)c2-c2ccnc(Nc3ccccc3)n2)cc1 [SB-238039-R]
[1]
  potency estimated from few doses: 0.704 µM
[2]
  potency estimated from few doses: 0.873 µM
[3]
  potency estimated from few doses: 0.131 µM
[4]
  potency estimated from few doses: 0.00661 µM
[5]
  potency estimated from few doses: 0.0185 µM
[6]
  potency estimated from few doses: 1.18 µM
[7]
  potency estimated from few doses: 0.747 µM
[8]
  potency estimated from few doses: 1.29 µM
[9]
  potency estimated from few doses: 1.13 µM
[10]
  potency estimated from few doses: 0.504 µM
[11]
  potency estimated from few doses: 0.0327 µM
[12]
  potency estimated from few doses: 0.00159 µM
[13]
  potency estimated from few doses: 0.27 µM
[14]
  potency estimated from few doses: 0.0118 µM
[15]
  potency estimated from few doses: 0.206 µM
[16]
  potency estimated from few doses: 1.9 µM
[17]
  potency estimated from few doses: 0.56 µM
[18]
  potency estimated from few doses: 1.13 µM
[19]
  potency estimated from few doses: 1 µM
[20]
  potency estimated from few doses: 1.66 µM
[21]
  potency estimated from few doses: 0.311 µM

## Nc1n[nH]c2nnc(-c3ccccc3)cc12 [SB-517389]
[22]
  potency estimated from few doses: 1.38 µM
[23]
  potency estimated from few doses: 1.87 µM

## CCn1c(-c2nonc2N)nc2cnc(Oc3cccc(NC(=O)c4ccc(OCCN5CCOCC5)cc4)c3)cc21.Cl [GSK269962B]
[22]
  potency estimated from few doses: 1.48 µM
[24]
  potency estimated from few doses: 2.18 µM
[25]
  potency estimated from few doses: 1.6 µM
[26]
  potency estimated from few doses: 0.175 µM
[27]
  potency estimated from few doses: 1.85 µM
[28]
  potency estimated from few doses: 1.97 µM
[29]
  potency estimated from few doses: 0.0703 µM
[30]
  potency estimated from few doses: 0.294 µM
[31]
  potency estimated from few doses: 0.719 µM
[32]
  potency estimated from few doses: 0.388 µM

## CCc1cc(Nc2nccc(-c3c(-c4ccc(OC)c(C(=O)Nc5c(F)cccc5F)c4)nc4ccccn34)n2)c(OC)cc1N1CCC(N2CCN(S(C)(=O)=O)CC2)CC1 [GSK1904529]
[22]
  potency estimated from few doses: 2.03 µM
[23]
  potency estimated from few doses: 2.37 µM
[33]
  potency estimated from few doses: 1.36 µM
[34]
  potency estimated from few doses: 2.22 µM

## COC(=O)Nc1nc2ccc(Oc3ccc(NC(=O)Nc4cc(C(F)(F)F)ccc4F)cc3)cc2n1C.Cl [GW692089A]
[35]
  potency estimated from few doses: 1.77 µM
[22]
  potency estimated from few doses: 1.5 µM
[24]
  potency estimated from few doses: 2.41 µM
[36]
  potency estimated from few doses: 2.2 µM
[23]
  potency estimated from few doses: 2.3 µM
[37]
  potency estimated from few doses: 1.03 µM
[38]
  potency estimated from few doses: 2.02 µM
[39]
  potency estimated from few doses: 1.91 µM
[26]
  potency estimated from few doses: 1.81 µM
[34]
  potency estimated from few doses: 2.17 µM
[40]
  potency estimated from few doses: 1.76 µM
[41]
  potency estimated from few doses: 1.4 µM
